Screening results as filed in PubChem BioAssay.
ELG1 genotox: induces genotoxicity in HEK293T cells with luciferase-tagged ELG1. HEK293T ELG1-luciferase reporter, luminescence, 16 h. AID 504466. Potency, µM (top dose mostly 46 µM), without a hit: top-dose activity change, positive = activation, actives largely listed as activators. actives 1.3% (n = 330,000); also: % of control where 0% means no effect; nearly all actives have a fitted effect of over 60% in size
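DMSO vehicle served as control against compound-treated ELG1-luciferase HEK293T cells; exposure lasted 16 hr at 37 °C and 5% CO2, followed by ONE-Glo luminescence detection after 30 min.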
Rab9 prom act: activators of Rab9 promoter | actives 2.8% (n = 320,000) | Potency, µM (top dose mostly 9.22 µM), without a hit: at the top dose activation, negative = inhibition, hits mostly activators | Huh7 Rab9 promoter-luciferase reporter, luminescence, 24 h; also: % of control where 0% means no effect; nearly all actives have a fitted effect of over 60% in size
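Steps: seed 1500 Huh7 Rab9-luc cells per well, rest 2 h at 37 °C; add compound in DMSO; incubate 24 h; add luciferase reagent, 10 min ambient; read luminescence.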
NPC1 prom act: activates the NPC1 promoter. actives 2.4% (n = 320,000). Huh7 NPC1 promoter luciferase reporter, 24 h. AID 485313. Potency, µM (series often up to 9.22 µM), for inactives: top-dose activation, usual class: activators; also: % of control where 0% means no effect; nearly all actives have a fitted effect of over 60% in size
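Luminescence read-out of NPC1 promoter-driven luciferase in stably transfected Huh7 cells; compounds delivered in DMSO and left 24 h at 37C, 5% CO2, qHTS titration format.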
ELG1 repair inh: inhibitors of ELG1-dependent DNA repair in HEK293T cells. actives 2.3% (n = 330,000). HEK293T ELG1-luciferase reporter, luminescence, 16 h; DNA damage induced by 5-fluorouridine. Potency, µM (top dose mostly 46.1 µM), inactives show at the top dose activity change, negative = inhibition, usual class: inhibitors; also: % is scaled to controls: 0 for no effect and ±100 for the full control effect; nearly all actives have a fitted effect of over 55% in size
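In this reporter screen, reduction of luminescence relative to DMSO vehicle indicated activity. Compounds and 5-fluorouridine were added together to 2,000 cells per well, incubated for 16 hr at 37 °C, then developed with ONE-Glo.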
FLuc modulator: inhibits or activates purified firefly luciferase, miR-21 counter-screen | P08659 | purified FLuc, Km substrates, luminescence inhibition | Potency, µM (top dose mostly 57.5 µM), inactives show at the highest dose activity change, negative = inhibition, hits mostly inhibitors | actives 6.9% (n = 360,000) | AID 588342;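 also: plate controls were vehicle for no effect and reference inhibitor for full effect; nearly all actives have a fitted effect of over 55% in size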
Target sequence (P08659 whole entry, looked up): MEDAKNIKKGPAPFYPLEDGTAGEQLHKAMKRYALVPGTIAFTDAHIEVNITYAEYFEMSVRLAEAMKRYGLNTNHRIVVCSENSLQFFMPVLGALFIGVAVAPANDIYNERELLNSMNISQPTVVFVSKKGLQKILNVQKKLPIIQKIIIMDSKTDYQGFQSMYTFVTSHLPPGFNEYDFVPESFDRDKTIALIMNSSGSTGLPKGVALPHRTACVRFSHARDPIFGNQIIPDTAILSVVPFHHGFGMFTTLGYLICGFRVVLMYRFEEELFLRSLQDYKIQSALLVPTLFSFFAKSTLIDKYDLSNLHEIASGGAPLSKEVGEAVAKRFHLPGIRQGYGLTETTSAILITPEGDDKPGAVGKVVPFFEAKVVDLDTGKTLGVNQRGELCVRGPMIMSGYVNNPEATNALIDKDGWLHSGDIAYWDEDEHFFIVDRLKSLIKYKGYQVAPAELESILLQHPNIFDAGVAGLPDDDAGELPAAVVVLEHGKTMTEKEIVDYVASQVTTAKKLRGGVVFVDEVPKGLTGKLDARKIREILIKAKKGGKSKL
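Purified P. pyralis luciferase (10nM final) with 10uM D-luciferin and 10uM ATP (Km levels) in 50mM Tris acetate pH 7.5, 10mM Mg acetate, 0.01% Tween-20, 0.05% BSA; qHTS 6-point titration, ~60 µM downward; luminescence read.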
SMN2 splice up: increases expression of the SMN2 splice variant; HEK293 SMN2-luciferase splicing reporter, luminescence, 30-36 h; Potency, µM (titrated, usually from 46.1 µM), for inactives: top-dose activity change, positive = activation, most hits filed as activators; actives 2.8% (n = 210,000); AID 1458; also: % of control where 0% means no effect; nearly all actives have a fitted effect of over 55% in size
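HEK293 cells carry an SMN2 […]–luciferase reporter in which exon 7 inclusion puts luciferase in frame. Cells were plated 10-12 h before compound addition, then incubated 30-36 h at 37C. ONE-Glo luminescence was read; sodium butyrate at 4.5 mM final served as control.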
Numbers without * were called inactive; ? = inconclusive; . = not tested or not shown; [ ] = another dose, or the depositor's remark. Only some compounds are listed: those with a hit (about 9.2% of all), similar ones and a draw of the others. Calls follow the shape of the dose curve; as a rule, active = well fitted curve in the direction sought with a large enough effect; inconclusive = small, poorly fitted or top-dose-only effect, or another doubt; inactive = no such curve, though single readings can be large; an effect the other way counts as inactive or inconclusive. Potency is read from the fitted curve at half-maximal effect.

SMILES | ELG1 genotox | Rab9 prom act | NPC1 prom act | ELG1 repair inh | FLuc modulator | SMN2 splice up
CCc1ccc2oc(C(=O)Nc3nonc3C)c(C)c2c1 | 3.26µM* | 0.631µM* | 0.316µM* | ? | 2.13µM* | .
O=C(CSc1nnnn1C1CCCC1)Nc1cccc(NC(=O)c2ccco2)c1 | 1.3% | -1.5% | -1.3% | -15.5% | ? | -1.0%
CC1CCN(C(=O)/C=C/c2ccc(C(C)(C)C)cc2)CC1 | ? | 28.9% | 18.0% | ? | 15.1µM* | 21.5%
Cc1[nH]nc(Nc2ccc(C(C)C)cc2)c1[N+](=O)[O-] | ? | 3.55µM* | 3.55µM* | ? | 9.53µM* | .
CCCCOC(=O)/C(C#N)=C\c1ccc(-c2ccc(Cl)cc2)o1 | . | . | . | . | ? | -8.2%
O=C(Nc1nc2ccccc2s1)c1ccc(Cl)s1 | 1.16µM* | ? | 1µM* | ? | 1.9µM* | 6.31µM*
CC(=O)Nc1ccc(NC(=O)CCNC(=O)c2ccccc2Cl)cc1 | -3.9% | -9.2% | -0.7% | 8.5% | 4.4% | .
O=C(Nc1ccc(N2CCN(C(=O)c3ccco3)CC2)cc1)c1cc(Br)ccc1Cl | -10.6% | -18.2% | -19.3% | 11.6µM* | . | .
CCOc1ccc(NC(=O)CC2SC(=O)N(c3ccccc3)C2=O)cc1 (stereo not drawn) | 2.2% | -0.8% | 1.2% | ? | ? | .
Cc1cccc(-c2nc(S(=O)(=O)c3ccc(F)cc3)c(N3CCN(c4ccccc4)CC3)o2)c1 | . | . | . | . | -2.0% | -6.1%
Cc1ccc2cc(NC(=O)Cc3ccccc3)ccc2n1 | ? | 2µM* | 1.41µM* | ? | 3.38µM* | .
Cc1ccc(C(=O)Nc2cnc3sc(C)nn3c2=O)cc1 | ? | ? | ? | ? | -5.7%[2.3 µM] | 12.6µM*
Cc1cccc(C)c1NC(=O)NC1(C(=O)NCc2ccncc2)CCCCC1 | -0.4% | 2.7% | -3.0% | -0.9% | -0.6% | .
Cc1ccc2nc(N3CCN(C(=O)c4ccc(F)cc4)CC3)c(C#N)cc2c1 | -8.0% | -5.8% | -4.8% | ? | -5.3% | .
CCOC(=O)/C(C#N)=C/c1ccc(-c2ccsc2C(=O)OC)o1 | 16.5% | 2.51µM* | ? | ? | -18.3% | 5.5%
CC(C)c1ccc(NC(=S)NC2CCCCCC2)cc1 | ? | ? | ? | ? | 16.9µM* | 12.6µM*
COc1cc(C(C)=O)ccc1OCC(=O)NCCCn1nc(C)cc1C | 3.1% | . | . | ? | . | .
COc1ccc(C2=NN3C(C2)c2ccccc2OC3c2cccs2)cc1 (stereo not drawn) | ? | 22.5% | 15.1% | ? | ? | .
O=C(CCCn1c(=S)[nH]c2cc3c(cc2c1=O)OCO3)N1CCN(c2ccccn2)CC1 | -12.2% | -3.6% | -5.4% | 14.6µM* | 0.6% | -9.5%
Cc1c(Cl)cnc(NC(=O)CSc2nnc3ccccn23)c1Cl | 18.4µM* | ? | 20.8% | ? | ? | ?
O=C(NNS(=O)(=O)c1cc(Cl)cc(Cl)c1)c1sccc1-n1cccc1 | -1.9% | 1.2% | 1.2% | -7.9% | -0.4% | 10.3%
CCOC(=O)C1=C(O)/C(=C/c2ccc(OCC(=O)O)c(OCC)c2)SC1=Nc1ccccc1 | 8.7% | -1.0% | -3.8% | -2.3% | -4.6% | 2.7%
COc1ccc(CC(=O)Nc2ccc(F)c(Cl)c2)cc1S(=O)(=O)N1CCOCC1 | 1.4% | -5.7% | -0.1% | ? | 0.1% | .
CNc1nc(-c2ccc3c(c2)CCN3C(=O)c2ccc(F)cc2)cs1 | 3.4% | ? | 25.3% | -14.9% | 12µM* | 1.5%
CCOC(=O)Cn1c(=O)cc(-c2ccccc2)c2c(C)nn(C)c21 | . | . | . | . | -13.7% | .
SMILES | ELG1 genotox | Rab9 prom act | NPC1 prom act | ELG1 repair inh | FLuc modulator | SMN2 splice up
O=C(CC(=O)N/N=C/c1c(Cl)cccc1Cl)NCc1cccnc1 | -0.9% | -3.2% | 0.8% | -13.1% | -2.2% | .
COc1ccc(N2C(=O)c3ccccc3NC23CCCC3)cc1 | ? | 2.51µM* | 3.98µM* | ? | ? | 11.2µM*
CN1CCc2c(n(CC(O)CN3C(=O)c4ccccc4S3(=O)=O)c3ccccc23)C1=O (stereo not drawn) | -1.7% | 2.1% | -3.3% | 14.6µM* | 0.7% | -11.8%
Cc1ccc2cc(C#N)c(SCC(=O)NCC3CCCO3)nc2c1 (stereo not drawn) | -2.8% | -0.5% | 0.1% | 14.9% | 2.7% | -1.3%
CCCCOc1ccc(-n2nc(C)cc2C)nn1 | 17.6% | ? | ? | ? | 16.9µM* | -13.0%
COc1ccc(Cn2ccc3nc(C)c(C(=O)Nc4ccc(OC)cc4OC)cc3c2=O)cc1 | . | . | . | . | 1.2% | .
COc1ccc(/C=N/Nc2ncnc3c2[nH]c2ccc(C)cc23)c(OC)c1OC | ? | 4.5% | 17.1% | -16.7% | ? | .
O=C(c1cc(-c2cccc(Cl)c2)on1)N1CCCC1 | 18.3µM* | 2.82µM* | 3.98µM* | ? | 13.5µM* | .
CC1CCCN(c2csc3ccccc3c2=O)C1 (stereo not drawn) | . | . | . | . | 8.49µM* | .
Cc1ccc(-c2nnc(SCc3ccccc3)o2)cc1 | . | . | . | . | 4.78µM* | .
COc1ccc(CC(=O)Nc2ccc3c(c2)CCC3)cc1OC | 13.9% | -15.8% | -4.5% | 10.3µM* | -2.5% | -58.5%
COc1ccc(N2CCOCC2)c(NC(=O)c2ccc(Br)o2)c1 | -26.0% | 2.1% | -4.4% | 16.4µM* | 1.7% | .
O=C(COc1ccccc1)Nc1cc(Cl)ccc1Cl | 19.7% | 4.2% | 14.6% | ? | ? | .
O=C(COC(=O)c1ccc(Br)cc1)NCCC1=CCCCC1 | 2.7% | -1.9% | -3.1% | 6.9% | 3.3% | -2.8%
Cc1ccc(C(=O)ONc2ccc(N=NC(=O)c3ccccc3O)cc2)cc1 | ? | ? | 19.8% | ? | 12µM* | -42.1%
Cc1ccn2cc(C(=O)Nc3nnc(C)s3)nc2c1 | ? | 3.16µM* | ? | ? | 15.1µM* | .
Cc1ccc(-n2c(SCC(=O)N3CCCCC3)nc(O)c(Cc3ccccc3)c2=O)cc1 | 0.5% | -4.7% | -5.5% | 1.8% | 0.8% | .
CCOC(=O)N/C(N)=N/c1nc2ccccc2s1 | 4.11µM* | 3.16µM* | 1.58µM* | ? | 5.36µM* | 11.2µM*
COc1ccc(Nc2nc(NCC3CCCO3)c3ccccc3n2)c(OC)c1 (stereo not drawn) | -21.1% | -6.4% | -3.5% | 13µM* | 23.9µM* | -43.8%
CC(C)(C)C(=O)Cn1ncc(N2CCOCC2)c(Br)c1=O | 8.8% | 26.1% | 6.9% | ? | -2.4% | 7.0%
CCCNC(=O)C(Cc1ccc(I)cc1)NC(=O)c1ccc(C#N)cc1 (stereo not drawn) | 3.9% | 1.5% | -0.1% | 18.8% | -0.8% | .
O=C(Nc1nccs1)c1ccc(CSc2nnnn2-c2ccccc2)cc1 | -0.1% | 5.4% | 13.4% | 23.1µM* | ? | -17.5%
COc1ccc(NC(=O)Cc2c(C(=O)O)[nH]c3ccccc23)cc1OC | . | . | . | . | -5.0% | 10.0%
